Screening results from PubChem BioAssay.
D2 antag: HTS Assay for Allosteric Antagonists of the Human D2 Dopamine Receptor: Primary Screen for Antagonists | D(2) dopamine receptor (Homo sapiens), P14416 | HEK293 TREx D2 cells, calcium flux, dopamine EC80 | inhibition, % at 10 µM | 2% of 340,000 active | AID 485344, 2010; in the data active = inhibition above about 30%; inactive = below that, where a call was filed; note: 0% is about no effect
Target sequence (P14416 whole entry, looked up): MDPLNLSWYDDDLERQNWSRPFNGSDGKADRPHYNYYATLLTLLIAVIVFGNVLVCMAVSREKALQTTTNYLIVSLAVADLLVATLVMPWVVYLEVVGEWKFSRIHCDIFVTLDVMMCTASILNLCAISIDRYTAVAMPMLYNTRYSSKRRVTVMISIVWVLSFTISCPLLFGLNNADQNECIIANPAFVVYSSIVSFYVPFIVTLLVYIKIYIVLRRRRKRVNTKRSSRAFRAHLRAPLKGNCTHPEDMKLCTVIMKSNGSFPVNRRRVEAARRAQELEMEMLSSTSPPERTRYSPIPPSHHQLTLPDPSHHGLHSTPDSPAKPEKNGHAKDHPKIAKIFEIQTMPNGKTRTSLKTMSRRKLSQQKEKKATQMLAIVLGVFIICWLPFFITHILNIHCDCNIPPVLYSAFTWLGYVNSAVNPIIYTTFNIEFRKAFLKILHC
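Measurement of antagonist activity uses fluorescent calcium dye in inducible HEK293 T-REx D2 cells: 10 s baseline, compound addition with 180 s read, EC80 dopamine addition with a further 180 s read.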
D2 PAM-1: HTS Assay for Positive Allosteric Modulators of the Human D2 Dopamine Receptor: Primary Screen for Potentiators | D(2) dopamine receptor (Homo sapiens), P14416 | HEK293 T-REx D2, calcium flux, EC20 dopamine potentiation | potentiation, % at 10 µM | 0.34% of 340,000 active | AID 485347, 2010;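 active = potentiation over 3 SD above the plate norm, cut at about 30% in these data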; note: 0% is about no effect
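Cells plated with tetracycline inducer and held overnight at 30 C; calcium dye loaded 30–90 min at room temperature; baseline taken, compound added and read 180 s; EC20 dopamine then added and read 180 s.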
D2 ag-1: HTS Assay for Allosteric Agonists of the Human D2 Dopamine Receptor: Primary Screen for Agonists; D(2) dopamine receptor (Homo sapiens), P14416; HEK293 T-REx D2 cells, calcium flux agonist mode; activation, % at 2 µM; 0.53% of 340,000 active; AID 485358, 2010;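 active = activation over 3 SD above normal in the single-dose calcium agonist read, cut at about 30% in these data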; note: 0% is about no effect
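Agonism scored from kinetic calcium signal (1 read/sec, 180 s) following compound pin transfer, after a 10 s baseline. Cells: HEK293 Trex line expressing inducible D2 receptor coupled to calcium, dye-loaded after overnight culture at 30 C.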
D2 ag-2: Beta-Arrestin HTS for Positive Allosteric Modulators of the Human D2 Dopamine Receptor: Agonists; D(2) dopamine receptor (Homo sapiens), P14416; DiscoveRx PathHunter D2 beta-arrestin, luminescence, 90 min; 100% = 57 uM dopamine signal; activation, % (no concentration beside the values); 0.084% of 360,000 active; AID 624465, 2012; in the data active = activation above about 40%
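Agonist mode: compounds alone added to overnight-plated D2 PathHunter cells for 90 min at 37 C, with 57 uM final dopamine (EC100) defining full response. Beta-arrestin recruitment detected by chemiluminescent reagent, read after 1 h at ambient temperature.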
D2 PAM-2: Beta-Arrestin HTS for Positive Allosteric Modulators of the Human D2 Dopamine Receptor: Potentiators; D(2) dopamine receptor (Homo sapiens), P14416; DiscoveRx D2 beta-arrestin cells, luminescence, 90 min; 100% = 57 uM dopamine signal; potentiation, % (no concentration beside the values); 0.23% of 360,000 active; AID 624464, 2012; in the data active = potentiation above about 50%
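PathHunter D2 cells, attached overnight at 37 deg C, received compound in DMSO plus dopamine at EC20 (50 nM final) for 90 min at 37 deg C. Beta-arrestin recruitment was read as luminescence after 1 h with detection reagent at ambient temperature.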
* marks the source's active call; other numbers are inactive results; / = no result shown. An excerpt weighted towards active compounds, which were near 2.4% of everything screened.

SMILES	D2 antag	D2 PAM-1	D2 ag-1	D2 ag-2	D2 PAM-2
CC1CCC(NC(=O)CN2CCC(n3nnc4cc(F)ccc43)CC2)CC1 (stereo not drawn)	41*	-23	1	-2	-39
CCOCc1cc(CN2CCN(c3ccccc3OC)CC2)c(O)c2ncccc12	/	-9	-1	/	/
CN1C(=O)Cc2cc(S(=O)(=O)NCc3ccccc3Cl)ccc21	/	-13	/	/	/
CCN(c1ccccc1C)S(=O)(=O)c1nnc(NC(=O)c2ccccc2C)s1	/	3	-1	/	/
COc1ccc([N+](=O)[O-])cc1NC(=O)C(C)OC(=O)CSC(C)C(=O)Nc1cc(C)on1 (stereo not drawn)	36*	8	0	-7	-24
CCC(C)(C)NC(=O)CN(C(=O)CCC(=O)Nc1nccs1)c1ccc2c(c1)OCCO2	1	31*	-2	-2	-6
Cc1ccccc1S(=O)Cc1ccc(C(=O)NC2CCN(Cc3ccccc3)CC2)o1 (stereo not drawn)	44*	-20	1	-4	-33
Cn1c(SCC(=O)Nc2ccc(Cl)cc2F)nnc1-c1ccco1	40*	-12	-2	4	-5
CCCCCCNc1nc(Cl)nc(NC(C)(C)CO)n1	19	-10	1	-5	-10
O=c1c2ccccc2nc(-c2ccco2)n1Cc1ccccc1	24	22	-1	-3	-9
Cc1cc(C)c(S(=O)(=O)N2CCN(C(=O)N3CCCCC3)CC2)c(C)c1	0	7	0	-3	1
Cc1ccc(-n2nc(C(=O)NC(C)C)c(=O)n(C)c2=O)cc1	/	/	0	/	/
COCCN1C(=O)c2oc3ccc(C)cc3c(=O)c2C12C(=O)N(C)c1ccccc12 (stereo not drawn)	/	8	1	/	/
CC(C)=CCN1CCN(Cc2c[nH]c3ccccc23)CC1CCO (stereo not drawn)	47*	-16	0	-2	-31
O=[N+]([O-])c1ccc(C[n+]2ccc(Cc3ccccc3)cc2)cc1	3	-1	0	13	10
CC[C@]12C(=O)N(C)C[C@H]([C@@H]3C(=O)N(C)C(=O)[C@@H]31)N2C(=O)c1ccc(C(C)(C)C)cc1	/	/	/	-1	1
Brc1ccc(-c2noc(COc3ccc4c(c3)CCC4)n2)o1	43*	-5	0	4	-1
CCN(CC)S(=O)(=O)c1ccc(O)c(NC(=O)CN2CCc3ccccc3C2)c1	-6	-4	4	-3	-5
O=C(NCc1ccccc1Cl)c1ccc2c(c1)N(Cc1ccccc1)C(=O)CS2	/	-6	1	/	/
COCCCNCCCCOc1ccccc1-c1ccccc1	89*	-22	0	4	-31
CCN1C(=O)C(CC(=O)Nc2ccc(OC)cc2)N(CCCN2CCN(c3ccc(F)cc3)CC2)C1=S (stereo not drawn)	57*	/	-1	14	7
O=C(Nc1nc2c(F)cccc2s1)c1ccc([N+](=O)[O-])o1	33*	13	0	-1	-6
O=C(NCCc1ccc(Cl)cc1)C1CCN(S(=O)(=O)c2cccs2)CC1	16	-4	0	-3	-5
CSc1ccccc1NC(=O)CSc1n[nH]c(C)c1[N+](=O)[O-]	41*	0	0	-2	-6
CC(C)c1ccc(NC(=O)c2cnc3sc(N4CCOCC4)nn3c2=O)cc1	/	17	0	/	/
SMILES	D2 antag	D2 PAM-1	D2 ag-1	D2 ag-2	D2 PAM-2
CCOc1ccccc1N1CCN(Cc2cn[nH]c2-c2ccc(F)cc2)CC1	81*	-22	22	-2	-4
CC(C)c1ccc(NC(=O)Cn2nnc(C(=O)NCc3ccco3)c2N)cc1	-8	-13	-1	5	-5
C=CCNC(=O)C1CC2Cn3c(nc4cc5ccccc5cc43)C2N1C (stereo not drawn)	18	16	0	-3	-3
Cc1ccc(C2C(C(=O)c3cccs3)=C(O)C(=O)N2c2nnc(C)s2)cc1 (stereo not drawn)	5	10	40*	-2	1
O=C(O)CCn1nnc(-c2cccs2)n1	-19	0	0	-1	-11
Clc1cc(Cl)c(OCc2nc(-c3ccccn3)no2)cc1Cl	-19	-2	2	-3	-5
